Assay outcomes deposited in PubChem BioAssay by National Center for Advancing Translational Sciences (NCATS).
An excerpt weighted towards active compounds, which were near 5.1% of everything screened.
Tau ThT inhib: qHTS for Inhibitors of Tau Fibril Formation, Thioflavin T Binding | recombinant tau K18 P301L, heparin-induced fibrillization, ThT fluorescence | hit rate 2.1% among 270,000 | AID 1460, 2008 | Microtubule-associated protein tau (Homo sapiens), P10636 | Potency, µM (series often up to 57.4 µM), without a hit: top-dose activity, negative = inhibition, most hits filed as inhibitors; note: potency is the fitted concentration of half-maximal effect; nearly all actives have a fitted effect of over 55% in size
Target sequence (P10636 561-689 P618L limits assumed): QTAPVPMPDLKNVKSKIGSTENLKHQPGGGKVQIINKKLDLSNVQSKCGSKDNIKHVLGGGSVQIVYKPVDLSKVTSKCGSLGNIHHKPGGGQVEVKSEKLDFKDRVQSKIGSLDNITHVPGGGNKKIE
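Fibril formation assay: tau K18 P301L at 15 uM with trace Alexa 594 label, heparin inducer 20 uM, pH 7 sodium acetate buffer, 37 C for 6 hr; endpoint ThT signal.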
Tau fluor cs: Counterscreen qHTS for Inhibitors of Tau Fibril Formation, Fluorescence Polarization. hit rate 0.93% among 280,000. tau K18 P301L Alexa594 fluorescence, heparin fibrillization. AID 1463, 2008. Potency, µM (highest dose often 57.7 µM), for inactives: at the highest dose activity change, negative = decrease; note: potency is the fitted concentration of half-maximal effect; nearly all actives have a fitted effect of over 55% in size
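Human tau K18 P301L (15 uM unlabeled, 0.24 uM Alexa 594-labeled) in 100 mM sodium acetate pH 7 with 20 uM heparin, 6 hr at 37 C. ThT 30 uM added, 1 hr ambient; Alexa 594 FP and total fluorescence read at 555/632 nm.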
NPSR antag: qHTS Assay for Antagonists of the Neuropeptide S Receptor: cAMP Signal Transduction; Q6W5P4; hit rate 1% among 220,000; CHO-NPSR cells, cAMP TR-FRET, antagonist mode; Potency, µM (highest dose often 38.3 µM), inactives show top-dose activity change, negative = inhibition, actives largely listed as inhibitors; note: potency is the fitted concentration of half-maximal effect; nearly all actives have a fitted effect of over 50% in size
Tau FP inhib: qHTS for Inhibitors of Tau Fibril Formation, Fluorescence Polarization; K18 P301L tau heparin fibrillization, Alexa594 FP, 6 h; AID 1468, 2008; Potency, µM (top dose mostly 57.7 µM), for inactives: top-dose activity, negative = inhibition, most hits filed as inhibitors; hit rate 0.39% among 280,000; note: potency is the fitted concentration of half-maximal effect; nearly all actives have a fitted effect of over 55% in size
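Human tau K18 […] P301L fragment, 15 uM unlabeled plus 0.24 uM Alexa 594-labeled tau (final), with compound and 20 uM heparin in 100 mM sodium acetate pH 7; 6 hr at 37 C, then Alexa 594 FP read.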
JMJD2E inh: qHTS Assay for Inhibitors of Human Jumonji Domain Containing 2E (JMJD2E). Lysine-specific demethylase 4E (Homo sapiens), B2RXH2. JMJD2E catalytic domain, FDH-coupled NADH fluorescence (FDH is formaldehyde dehydrogenase). Potency, µM (doses to about 57.1 µM), without a hit: at the top dose activity change, negative = inhibition, most hits filed as inhibitors. hit rate 1.6% among 230,000. AID 2147, 2009; active = well fitted inhibition curve with a large enough effect, not every such curve was filed as active; inconclusive = small, poorly fitted or top-dose-only effect, or another doubt; inactive = no such curve, though single readings can be large or run the other way;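 note: potency is the fitted concentration of half-maximal effect; 0% = wells with enzyme and -100% = buffer wells without enzyme; nearly all actives have a fitted effect of over 50% in size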
Target sequence (B2RXH2 1-337 limits assumed): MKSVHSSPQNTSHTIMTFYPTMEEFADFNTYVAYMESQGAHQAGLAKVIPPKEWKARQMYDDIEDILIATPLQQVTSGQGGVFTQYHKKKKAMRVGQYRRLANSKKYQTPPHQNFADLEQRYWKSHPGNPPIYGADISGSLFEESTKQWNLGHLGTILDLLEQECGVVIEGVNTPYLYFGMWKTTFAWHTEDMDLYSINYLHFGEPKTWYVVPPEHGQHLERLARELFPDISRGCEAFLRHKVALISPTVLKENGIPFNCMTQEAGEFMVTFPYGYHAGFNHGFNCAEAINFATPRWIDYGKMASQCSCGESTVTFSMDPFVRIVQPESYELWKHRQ
PNC assembly inh: High Content Assay for Compounds that inhibit the Assembly of the Perinucleolar Compartment; activity change (PNC), negative = inhibition, % at 10 µM; PC3M PTB-GFP, PNC prevalence imaging, 16 h; hits give low values; hit rate 3.1% among 140,000;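 active = readout at or below -70, meaning at least 70% loss of cells showing the perinucleolar compartment, a nuclear body marking cancer cells; inconclusive = readout between -30 and a set limit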;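 note: plate controls were DMSO wells for no effect and camptothecin positive control wells for full effect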
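Compounds are pinned in duplicate onto adhered PC3M cells stably expressing GFP-tagged PTB and incubated 16 h at 37 C. Cells are then fixed, nuclei stained with Hoechst, and PNC-positive cells counted.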
An asterisk follows results filed as active; ? = inconclusive; · = no result shown; [ ] = another dose, or the depositor's remark. Unless noted, calls come from the whole dose curve; as a rule, active = well fitted curve in the direction sought with a large enough effect; inconclusive = small, poorly fitted or top-dose-only effect, or another doubt; inactive = no such curve, though single readings can be large; an effect the other way counts as inactive or inconclusive. Unless noted, % is set by controls: 0 for no effect and ±100 for the full control effect.

SMILES	Tau ThT inhib	Tau fluor cs	NPSR antag	Tau FP inhib	JMJD2E inh	PNC assembly inh
COc1ccc2nc(NC(=O)c3nc(S(=O)(=O)Cc4ccc(C)cc4)ncc3Cl)sc2c1	5.62µM*	?	·	-7.2%	·	·
CC(C)CSc1ccccc1NC(=O)c1sc2nc(-c3ccncc3)ccc2c1N	-15.7%	3.16µM*[quencher]	·	2.9%	·	·
Nc1ncnc2c1ncn2[C@@H]1O[C@H](C(=O)NC2CC2)[C@H](O)[C@H]1O	1.7%	1.3%	1.3%[46.1 µM]	3.7%	-3.9%	·
COc1cccc(CNC(=O)CN(c2ccc(C(C)C)cc2)S(=O)(=O)c2c(C)n[nH]c2C)c1	-12.3%	-26.8%	·	-0.4%	·	·
CCn1c(C)c(/C=N/Nc2nc3ccccc3s2)c2ccccc21	7.08µM*	7.08µM*[quencher]	-27.6%[46.1 µM]	1.4%	?	16.6
O=C(NCC1CCCO1)C1CCN(S(=O)(=O)Cc2ccccc2)CC1 (stereo unspecified)	-3.0%	-4.5%	-5.4%[46.1 µM]	0.4%	10.6%	-107.7*
Cc1[nH]c2ccc(F)cc2c1CCN(Cc1ccncc1)C(=S)Nc1ccc(F)cc1	-11.3%	?	7.94µM*	-3.4%	-4.0%	·
Cc1sc2ncnc(N/N=C/c3ccc(O)cc3)c2c1C	4.47µM*	12.6µM*[quencher]	6.4%	8.6%	-15.9%	11.3
CC(C)CN(CC(C)C)S(=O)(=O)N1CCC(C(=O)N2CCc3ccccc3C2)CC1	-6.1%	-4.9%	-11.4%	5.8%	0.2%	-5.9
C=CCNC(=O)c1ccc([N+](=O)[O-])c(Cl)c1	6.0%	3.4%	-0.6%	8.2%	-3.0%	·
O=C(O)c1ccccc1C(=O)Nc1ccccc1	-7.1%	7.9%	7.5%[46.1 µM]	5.5%	-3.3%	8.8
CC(=O)Oc1ccc2c(c1)Oc1cc(OC(C)=O)ccc1C21OC(=O)c2ccccc21	?	-15.9%	-16.8%[46.1 µM]	-17.8%	1.6%	-100.0*
COCCCNC(=O)c1ccc(-n2c(-c3ccccc3)cc3c2CCC(C)C3)cc1 (stereo unspecified)	14.9%	-23.0%	·	12.6µM*	·	·
COc1cccc(NS(=O)(=O)c2ccc3[nH]cc(C(=O)NCCc4ccc(C)cc4)c(=O)c3c2)c1	8.2%	?	·	?	·	·
Cc1sc2ncnc(NCc3cccs3)c2c1C	-4.6%	-3.0%	-17.5%[46.1 µM]	7.1%	1.4%	45.6
O=c1c(O)c(-c2ccc(O)c(O)c2)oc2c(OC[C@@H]3O[C@@H](O)[C@@H](O)[C@H](O)[C@H]3O)c(O)cc(O)c12	10µM*	-20.8%	·	-14.6%	5.01µM*	·
O=C(COc1cccc2cccnc12)N/N=C/c1ccc(O)cc1	?	-7.7%	-2.5%	-2.8%	-28.8%	·
C/C(N)=C(/C#N)C(=O)CSc1nnnn1-c1ccc(C)cc1C	-11.2%	-18.0%	-3.7%[46.1 µM]	-1.8%	6.7%	-133.4*
CCOc1ccc(Nc2c3ccccc3nc3ccccc23)cc1	20µM*	?	?	14.3%	?	·
O=C(Nc1ccc(Cl)cc1)Nc1nnc(SCc2ccc(Cl)cc2)s1	1.3%	-10.9%	3.9%[46.1 µM]	-11.3%	5.4%	-110.8*
Cc1ccc(NC(=O)Cn2c(=O)n(CCC(=O)N3CCc4ccccc4C3)c(=O)c3ccccc32)cc1	5.2%	?	·	-11.3%	·	·
N#CC(C#N)=C1C=CC=CN1/C(=C\c1ccccc1Cl)C(=O)c1ccccc1	?	?	7.94µM*	?	?	-8.4
COC(=O)Cn1c(=NC(=O)CN2C(=O)CCC2=O)sc2cc(S(N)(=O)=O)ccc21	0.7%	-1.1%	12.7%	-7.1%	-5.6%	-4.8
Cc1ccc2onc(CC(=O)Nc3cc(F)ccc3F)c2c1	-6.4%	-0.4%	·	-1.0%	·	·
Cc1ccc2c(c1)c(=O)c(S(=O)(=O)c1ccc(F)cc1)cn2CC(=O)Nc1ccc2c(c1)OCO2	-0.6%	?	·	-12.8%	·	·
CC(C)n1cnc2c(N(C)c3ccccc3)nc(N(CCN(C)C)Cc3ccccc3)nc21	?	-4.7%	10µM*	3.2%	-27.8%	·
